From PubChem BioAssay AID1159580 (chemical genetic matrix, 2015)
The campaign covered roughly 5,500 compounds. About 2,000 (36%) were called active. Not shown: some 18% with an inconclusive outcome. Cut-off read from the data, not from the text of the source: active = normalized growth mostly below about 0.91 (no sharp cut-off); inconclusive = no clear call, values can overlap the other calls; inactive = mostly above about 0.92. This is one part of the list.

Experiment: chemical genetic growth profiling, strain panel (AID 1159580);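 note: tested at 20 µM; growth read once vehicle control cultures reached saturation at 30 °C; 1 = growth at the plate median or of vehicle wells; lower values mean less growth of the strain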
Details: growth OD

Measured: normalized growth

CC(C)N1C(=O)c2ccccc2NS1(=O)=O
inactive: S. cerevisiae deletion strains, locus YKL009W, strain mrt4, stronger effect = lower value 1.01 | S. cerevisiae deletion strains, locus YKL068W, stronger effect = lower value 0.994 | S. cerevisiae deletion strains, locus YKL085W, strain MDH1 (second series), stronger effect = lower value 0.997 | S. cerevisiae deletion strains, locus YKL085W, strain MDH1, stronger effect = lower value 0.997 | S. cerevisiae deletion strains, locus YKL160W, strain elf1, stronger effect = lower value 0.974 | S. cerevisiae deletion strains, locus YKL190W, strain CNB1, stronger effect = lower value 0.998 | S. cerevisiae deletion strains, locus YKR001C, strain vps1, stronger effect = lower value 1.01 | S. cerevisiae deletion strains, locus YKR026C, strain gcn3, stronger effect = lower value 0.972 | S. cerevisiae deletion strains, locus YKR091W, strain srl3, stronger effect = lower value 0.958 | S. cerevisiae deletion strains, locus YLL001W, strain dnm1, stronger effect = lower value 0.937 | S. cerevisiae deletion strains, locus YLL026W, stronger effect = lower value 0.971 | S. cerevisiae deletion strains, locus YLL041C, strain sdh2, stronger effect = lower value 0.958 | S. cerevisiae deletion strains, locus YLR027C, strain aat2, stronger effect = lower value 0.964 | S. cerevisiae deletion strains, locus YLR039C, strain RIC1, stronger effect = lower value 1.03 | S. cerevisiae deletion strains, locus YLR058C, strain SHM2, stronger effect = lower value 1 | S. cerevisiae deletion strains, locus YLR102C, strain apc9, stronger effect = lower value 1 | S. cerevisiae deletion strains, locus YLR113W, strain HOG1, stronger effect = lower value 0.964 | S. cerevisiae deletion strains, locus YLR221C, strain rsa3, stronger effect = lower value 0.994 | S. cerevisiae deletion strains, locus YLR258W, strain gsy2, stronger effect = lower value 0.98 | S. cerevisiae deletion strains, locus YLR262C, strain YPT6 (second series), stronger effect = lower value 0.983 | S. cerevisiae deletion strains, locus YLR262C, strain YPT6, stronger effect = lower value 1.02 | S. cerevisiae deletion strains, locus YLR268W, strain sec22, stronger effect = lower value 1.01 | S. cerevisiae deletion strains, locus YLR320W, strain mms22, stronger effect = lower value 1.01 | S. cerevisiae deletion strains, locus YLR330W, strain CHS5, stronger effect = lower value 0.994 | S. cerevisiae deletion strains, locus YLR342W, strain FKS1 (second series), stronger effect = lower value 1 | S. cerevisiae deletion strains, locus YLR342W, strain FKS1, stronger effect = lower value 0.98 | S. cerevisiae deletion strains, locus YLR357W, strain rsc2, stronger effect = lower value 0.978 | S. cerevisiae deletion strains, locus YLR370C, strain arc18, stronger effect = lower value 0.973 | S. cerevisiae deletion strains, locus YLR371W, strain rom2, stronger effect = lower value 1 | S. cerevisiae deletion strains, locus YLR384C, strain iki3, stronger effect = lower value 0.974 | S. cerevisiae deletion strains, locus YLR418C, strain cdc73, stronger effect = lower value 1.02 | S. cerevisiae deletion strains, locus YML016C, strain PPZ1, stronger effect = lower value 0.997 | S. cerevisiae deletion strains, locus YML032C, strain rad52, stronger effect = lower value 1.01 | S. cerevisiae deletion strains, locus YML120C, strain ndi1, stronger effect = lower value 0.956 | S. cerevisiae deletion strains, locus YML124C, strain tub3, stronger effect = lower value 1 | S. cerevisiae deletion strains, locus YMR058W, strain fet3, stronger effect = lower value 0.968 | S. cerevisiae deletion strains, locus YMR078C, strain ctf18, stronger effect = lower value 0.998 | S. cerevisiae deletion strains, locus YMR125W, strain sto1, stronger effect = lower value 0.933 | S. cerevisiae deletion strains, locus YMR129W, stronger effect = lower value 0.964 | S. cerevisiae deletion strains, locus YMR205C, strain PFK2, stronger effect = lower value 0.961 | S. cerevisiae deletion strains, locus YMR223W, strain ubp8, stronger effect = lower value 1 | S. cerevisiae deletion strains, locus YMR231W, strain pep5, stronger effect = lower value 0.974 | S. cerevisiae deletion strains, locus YMR263W, strain SAP30, stronger effect = lower value 1.01 | S. cerevisiae deletion strains, locus YMR307W, strain GAS1, stronger effect = lower value 1.03 | S. cerevisiae deletion strains, locus YNL067W, strain RPL9B, stronger effect = lower value 0.995 | S. cerevisiae deletion strains, locus YNL071W, strain lat1, stronger effect = lower value 0.98 | S. cerevisiae deletion strains, locus YNL128W, strain TEP1, stronger effect = lower value 1.01 | S. cerevisiae deletion strains, locus YNL153C, strain GIM3, stronger effect = lower value 0.994 | S. cerevisiae deletion strains, locus YNL183C, strain NPR1, stronger effect = lower value 0.973 | S. cerevisiae deletion strains, locus YNL209W, strain ssb2, stronger effect = lower value 0.963 | S. cerevisiae deletion strains, locus YNL233W, strain BNI4, stronger effect = lower value 0.997 | S. cerevisiae deletion strains, locus YNL248C, strain rpa49, stronger effect = lower value 0.99 | S. cerevisiae deletion strains, locus YNL250W, strain rad50, stronger effect = lower value 0.997 | S. cerevisiae deletion strains, locus YNL271C, strain bni1, stronger effect = lower value 0.998 | S. cerevisiae deletion strains, locus YNL298W, strain CLA4, stronger effect = lower value 1.01 | S. cerevisiae deletion strains, locus YNL307C, strain MCK1, stronger effect = lower value 1.01 | S. cerevisiae deletion strains, locus YNL322C, strain KRE1 (second series), stronger effect = lower value 0.951 | S. cerevisiae deletion strains, locus YNL322C, strain KRE1, stronger effect = lower value 1 | S. cerevisiae deletion strains, locus YNR049C, strain mso1, stronger effect = lower value 0.952 | S. cerevisiae deletion strains, locus YNR052C, strain pop2, stronger effect = lower value 0.996 | S. cerevisiae deletion strains, locus YOL006C, strain TOP1, stronger effect = lower value 1.06 | S. cerevisiae deletion strains, locus YOL012C, strain htz1 1.04 | S. cerevisiae deletion strains, locus YOL147C, strain pex11, stronger effect = lower value 0.997 | S. cerevisiae deletion strains, locus YOR001W, strain rrp6, stronger effect = lower value 0.967 | S. cerevisiae deletion strains, locus YOR061W, strain CKA2, stronger effect = lower value 0.998 | S. cerevisiae deletion strains, locus YOR069W, strain VPS5, stronger effect = lower value 0.989 | S. cerevisiae deletion strains, locus YOR070C, strain gyp1, stronger effect = lower value 0.983 | S. cerevisiae deletion strains, locus YOR080W, strain dia2, stronger effect = lower value 0.98 | S. cerevisiae deletion strains, locus YOR083W, strain WHI5, stronger effect = lower value 0.964 | S. cerevisiae deletion strains, locus YOR106W, strain vam3, stronger effect = lower value 0.966 | S. cerevisiae deletion strains, locus YOR136W, strain idh2, stronger effect = lower value 1 | S. cerevisiae deletion strains, locus YOR144C, strain elg1, stronger effect = lower value 0.999 | S. cerevisiae deletion strains, locus YOR184W, strain ser1, stronger effect = lower value 1.01 | S. cerevisiae deletion strains, locus YOR231W, strain MKK1, stronger effect = lower value 0.998 | S. cerevisiae deletion strains, locus YOR265W, strain rbl2, stronger effect = lower value 0.973 | S. cerevisiae deletion strains, locus YOR270C, strain vph1, stronger effect = lower value 0.97 | S. cerevisiae deletion strains, locus YOR290C, strain snf2, stronger effect = lower value 0.96 | S. cerevisiae deletion strains, locus YOR316C, strain cot1, stronger effect = lower value 1.01 | S. cerevisiae deletion strains, locus YPL051W, strain arl3, stronger effect = lower value 0.981 | S. cerevisiae deletion strains, locus YPL055C, strain LGE1, stronger effect = lower value 1.02 | S. cerevisiae deletion strains, locus YPL078C, strain atp4, stronger effect = lower value 0.961 | S. cerevisiae deletion strains, locus YPL106C, strain sse1, stronger effect = lower value 0.971 | S. cerevisiae deletion strains, locus YPL240C, strain hsp82, stronger effect = lower value 0.968 | S. cerevisiae deletion strains, locus YPL241C, strain CIN2, stronger effect = lower value 0.999 | S. cerevisiae deletion strains, locus YPL256C, strain CLN2, stronger effect = lower value 0.987 | S. cerevisiae deletion strains, locus YPR119W, strain clb2, stronger effect = lower value 0.99 | S. cerevisiae deletion strains, locus YPR141C, strain kar3, stronger effect = lower value 1.01 | S. cerevisiae deletion strains, locus YPR163C, strain tif3, stronger effect = lower value 1 | S. cerevisiae deletion strains, locus YPR167C, strain met16, stronger effect = lower value 0.996 | S. cerevisiae deletion strains, strain wtn01, stronger effect = lower value 1.01 | S. cerevisiae strains, strain wild type, stronger effect = lower value 0.997
